In the supplement of paper PMC8728848:
Many of the other results were omitted from the sample, so the strongest signals are more common in it than they were.

Key:
Assay in all cases: glycan array binding signal (z-score within array); higher = stronger binding
Conditions in all cases: glycan notation: IUPAC condensed, linker removed
[1] = target: Gal(b1-4)GlcNAc(b1-3)Gal(b1-4)GlcNAc(b1-3)Gal(b1-4)GlcNAc(b1-2)Man(a1-3)[Gal(b1-4)GlcNAc(b1-3)Gal(b1-4)GlcNAc(b1-3)Gal(b1-4)GlcNAc(b1-2)Man(a1-6)]Man(b1-4)GlcNAc(b1-4)GlcNAc
How it was run: (§1)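 Columns mapping to the same glycan were averaged after glycan names were converted to IUPAC-condensed notation. The data come from 3228 arrays in the Consortium for Functional Glycomics database, limited to those with an available protein sequence. Binding is reported as a within-array Z-score averaged across arrays of one protein sequence and across linkers.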

[2] = target: Gal(b1-4)GlcNAc(b1-3)Gal(b1-4)GlcNAc(b1-3)Gal(b1-4)GlcNAc(b1-3)Gal(b1-4)GlcNAc(b1-2)Man(a1-3)[Gal(b1-4)GlcNAc(b1-3)Gal(b1-4)GlcNAc(b1-3)Gal(b1-4)GlcNAc(b1-3)Gal(b1-4)GlcNAc(b1-2)Man(a1-6)]Man(b1-4)GlcNAc(b1-4)[Fuc(a1-6)]GlcNAc
How it was run: as §1

[3] = target: Gal(b1-4)GlcNAc(b1-3)Gal(b1-4)GlcNAc(b1-3)Gal(b1-4)GlcNAc(b1-3)Gal(b1-4)GlcNAc(b1-2)[Gal(b1-4)GlcNAc(b1-3)Gal(b1-4)GlcNAc(b1-3)Gal(b1-4)GlcNAc(b1-3)Gal(b1-4)GlcNAc(b1-6)]Man(a1-6)[Gal(b1-4)GlcNAc(b1-3)Gal(b1-4)GlcNAc(b1-3)Gal(b1-4)GlcNAc(b1-3)Gal(b1-4)GlcNAc(b1-2)Man(a1-3)]Man(b1-4)GlcNAc(b1-4)[Fuc(a1-6)]GlcNAc
How it was run: as §1

[4] = target: Gal(b1-4)GlcNAc(b1-3)Gal(b1-4)GlcNAc(b1-3)Gal(b1-4)GlcNAc(b1-3)Gal(b1-4)GlcNAc(b1-3)Gal(b1-4)GlcNAc(b1-2)Man(a1-3)[Gal(b1-4)GlcNAc(b1-3)Gal(b1-4)GlcNAc(b1-3)Gal(b1-4)GlcNAc(b1-3)Gal(b1-4)GlcNAc(b1-3)Gal(b1-4)GlcNAc(b1-2)Man(a1-6)]Man(b1-4)GlcNAc(b1-4)GlcNAc
How it was run: as §1

[5] = target: Gal(b1-4)GlcNAc(b1-3)Gal(b1-4)GlcNAc(b1-3)Gal(b1-4)GlcNAc(b1-3)Gal(b1-4)GlcNAc(b1-3)Gal(b1-4)GlcNAc(b1-2)Man(a1-3)[Gal(b1-4)GlcNAc(b1-3)Gal(b1-4)GlcNAc(b1-3)Gal(b1-4)GlcNAc(b1-3)Gal(b1-4)GlcNAc(b1-3)Gal(b1-4)GlcNAc(b1-2)Man(a1-6)]Man(b1-4)GlcNAc(b1-4)[Fuc(a1-6)]GlcNAc
How it was run: as §1

Gal6S(b1-3)GlcNAc6S = target: Gal6S(b1-3)GlcNAc6S
How it was run: as §1

GalNAc(b1-4)GlcNAc = target: GalNAc(b1-4)GlcNAc
How it was run: as §1

GalNAc3S(b1-4)GlcNAc = target: GalNAc3S(b1-4)GlcNAc
How it was run: as §1

[6] = target: GlcNAc(a1-3)Gal(b1-4)GlcNAc
How it was run: as §1

[7] = target: GlcNAc(b1-3)Gal(b1-4)GlcNAc(b1-3)Gal(b1-4)GlcNAc(b1-3)Gal(b1-4)GlcNAc(b1-3)Gal(b1-4)GlcNAc(b1-2)Man(a1-3)[GlcNAc(b1-3)Gal(b1-4)GlcNAc(b1-3)Gal(b1-4)GlcNAc(b1-3)Gal(b1-4)GlcNAc(b1-3)Gal(b1-4)GlcNAc(b1-2)Man(a1-6)]Man(b1-4)GlcNAc(b1-4)[Fuc(a1-6)]GlcNAc
How it was run: as §1

GlcNAc(b1-3)GalNAc = target: GlcNAc(b1-3)GalNAc
How it was run: as §1

Man(a1-2)Man(a1-3)Man = target: Man(a1-2)Man(a1-3)Man
How it was run: as §1

Neu5Ac(a2-3)Gal = target: Neu5Ac(a2-3)Gal
How it was run: as §1

[8] = target: Neu5Ac(a2-3)Gal(b1-3)GalNAc
How it was run: as §1

[9] = target: Neu5Ac(a2-3)Gal(b1-3)GlcNAc(b1-3)Gal(b1-4)GlcNAc
How it was run: as §1

[10] = target: Neu5Ac(a2-3)Gal(b1-3)[Neu5Ac(a2-6)]GlcNAc(b1-3)[Fuc(a1-3)[Gal(b1-4)]GlcNAc(b1-6)]Gal(b1-4)Glc
How it was run: as §1

[11] = target: Neu5Ac(a2-3)Gal(b1-4)GlcNAc(b1-3)Gal(b1-4)GlcNAc(b1-3)Gal(b1-4)GlcNAc(b1-2)Man(a1-3)[Neu5Ac(a2-3)Gal(b1-4)GlcNAc(b1-3)Gal(b1-4)GlcNAc(b1-3)Gal(b1-4)GlcNAc(b1-2)Man(a1-6)]GalNAc
How it was run: as §1

[12] = target: Neu5Ac(a2-3)Gal(b1-4)[Fuc(a1-3)]GlcNAc(b1-3)GalNAc
How it was run: as §1

[13] = target: Neu5Ac(a2-3)Gal6S(b1-4)[Fuc(a1-3)]GlcNAc
How it was run: as §1

[14] = target: Neu5Ac(a2-6)Gal(b1-3)GlcNAc(b1-3)[Gal(b1-4)GlcNAc(b1-6)]Gal(b1-4)Glc
How it was run: as §1

[15] = target: Neu5Ac(a2-6)Gal(b1-4)GlcNAc(b1-2)Man(a1-6)[GlcNAc(b1-2)Man(a1-3)]Man(b1-4)GlcNAc(b1-4)GlcNAc
How it was run: as §1

[16] = target: Neu5Ac(a2-6)Gal(b1-4)GlcNAc(b1-3)Gal(b1-4)[Fuc(a1-3)]GlcNAc(b1-3)Gal(b1-4)[Fuc(a1-3)]GlcNAc
How it was run: as §1

Neu5Ac(a2-8)Neu5Ac = target: Neu5Ac(a2-8)Neu5Ac
How it was run: as §1

[17] = target: Neu5Gc(a2-3)Gal(b1-3)[Fuc(a1-4)]GlcNAc
How it was run: as §1

[18] = target: Neu5Gc(a2-3)Gal(b1-4)GlcNAc(b1-3)Gal(b1-4)GlcNAc(b1-2)Man(a1-3)[Neu5Gc(a2-3)Gal(b1-4)GlcNAc(b1-3)Gal(b1-4)GlcNAc(b1-2)Man(a1-6)]Man(b1-4)GlcNAc(b1-4)GlcNAc
How it was run: as §1

B1: GS7807H-bfa-490-18-490 (Bacteroides fragilis) (protein)
chain: GNLEEMNIDPDNATQTHPKLLLTQICMNAFKRGTDGMYATKKVIQADGESADQYYKWTRGSFGYYDNLRNVQKMGEEAERVNAPVYTALTKFFRAYYFYELTLRFGDIPYSQALKGEKEEIYTPEYDAQEDVFAGILQELREADEILANDASVIDGDIIYNGNSTQWRKLINSFRLKVLMTLSNHTTVGNINIASEFKNIATNSPLMNSLADNGQLVYLDQQGNRYPQFNAQWSGYYMDDTFIQRMRERRDPRLFIFSAQTNKGKTEGKPIDDFSSYEGGDPAAPYSDAIIKVSEGTISPINDRFRTDPIVEPTMLMGYAELQQILAEAVVRGWISGNAQTYYEKGIRASFSFYETHAKDYAGYLNENAVAQYLKEPLVDFTQASGTEEQIERIIMQKYLVTFYQGNWDSFYEQLRTGYPDFRRPAGTEIPKRWMYPQGEYDNNGTNVETAITRQFGAGNDKINQATWWQKKS
[1]
  glycan array binding signal (z-score): 2.19
[2]
  glycan array binding signal (z-score): 2.51
[3]
  glycan array binding signal (z-score): 2.08
[4]
  glycan array binding signal (z-score): 1.71
[5]
  glycan array binding signal (z-score): 2.17
Gal6S(b1-3)GlcNAc6S
  glycan array binding signal (z-score): 1.52
GalNAc(b1-4)GlcNAc
  glycan array binding signal (z-score): 0.462
GalNAc3S(b1-4)GlcNAc
  glycan array binding signal (z-score): -0.743
[6]
  glycan array binding signal (z-score): -0.677
[7]
  glycan array binding signal (z-score): 4.28
GlcNAc(b1-3)GalNAc
  glycan array binding signal (z-score): -0.454
Man(a1-2)Man(a1-3)Man
  glycan array binding signal (z-score): 0.369
Neu5Ac(a2-3)Gal
  glycan array binding signal (z-score): -0.022
[8]
  glycan array binding signal (z-score): -0.368
[9]
  glycan array binding signal (z-score): -0.526
[10]
  glycan array binding signal (z-score): -0.176
[11]
  glycan array binding signal (z-score): 9.02
[12]
  glycan array binding signal (z-score): 5.66
[13]
  glycan array binding signal (z-score): -0.29
[14]
  glycan array binding signal (z-score): 0.078
[15]
  glycan array binding signal (z-score): -0.141
[16]
  glycan array binding signal (z-score): -0.32
Neu5Ac(a2-8)Neu5Ac
  glycan array binding signal (z-score): -0.459
[17]
  glycan array binding signal (z-score): -0.469
[18]
  glycan array binding signal (z-score): -0.11
